# Hits are enriched below; roughly 9.3% of the tested compounds scored in any of these assays.
# HCMV antiviral: qHTS Assay for inhibitors of the human cytomegalovirus (HCMV) | actives 4.5% (n = 410,000) | HFF cells, HCMV-luciferase reporter, 72 h; stronger effect = lower value | activity change, negative = inhibition, % at 57.5 µM | AID 1259415, 2018; in the data active = activity change below about -60%; inconclusive = no clear call, values can overlap the other calls; inactive = above about -39%
#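 Screen run at 2 compound doses on HFFs infected with reporter HCMV, MOI 1 PFU/cell. Luciferase activity from cell lysates at 72 h post infection gave inhibition relative to buffer-only and Salinomycin wells.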
# FMDV inh: High Throughput Screening for Foot and Mouth Disease Virus Antivirals | Potency, µM (top dose mostly 57.9 µM), without a hit: top-dose activity change, negative = inhibition, actives largely listed as inhibitors | actives 1.2% (n = 410,000) | FMDV antiviral cell-based qHTS; calls by dose curve; tested in HEK293T cells; also: read-out not given here; potency is read from the fitted curve at half-maximal effect; nearly all actives have a fitted effect of over 45% in size
# Vaccinia Venus: qHTS for Stage-Specific Inhibitors of Vaccinia Orthopoxvirus: Venus Reporter Primary qHTS; Vaccinia virus Venus reporter expression, fluorescence; Potency, µM (highest dose often 36.5 µM), for inactives: at the highest dose activity change, negative = inhibition, actives largely listed as inhibitors; actives 0.46% (n = 330,000); calls by dose curve; tested in A549 cells; also: potency is read from the fitted curve at half-maximal effect; nearly all actives have a fitted effect of over 30% in size
# VACV mCherry inh: qHTS for Stage-Specific Inhibitors of Vaccinia Orthopoxvirus: mCherry Reporter Primary qHTS; Vaccinia virus mCherry reporter infection, fluorescence; Potency, µM (highest dose often 36.5 µM), inactives show at the top dose activity change, negative = inhibition, hits mostly inhibitors; actives 0.63% (n = 310,000); calls by dose curve; tested in A549 cells; also: potency is read from the fitted curve at half-maximal effect; nearly all actives have a fitted effect of over 35% in size
# Sm TGR inh: qHTS Assay for the Inhibitors of Schistosoma Mansoni Peroxiredoxins; Schistosoma mansoni thioredoxin glutathione reductase (TGR), Q962Y6; purified TGR, DTNB reduction, TNB absorbance 405 nm; Potency, µM (doses to about 114 µM), for inactives: at the top dose activity change, negative = inhibition, actives largely listed as inhibitors; actives 3% (n = 360,000); AID 485364, 2010; also: potency is read from the fitted curve at half-maximal effect; nearly all actives have a fitted effect of over 60% in size
#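 Kinetic colorimetric format: TGR-catalysed, NADPH-driven DTNB reduction monitored via TNB absorbance. Enzyme dispensed at 20 nM; compound exposure 15 min at room temperature before reaction start.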
# HCV inhibitor: qHTS Assay for Inhibitors of Hepatitis C Virus (HCV). actives 3.4% (n = 340,000). Huh7.5.1 HCVcc-Cre infection, luciferase reporter, 44 h. Potency, µM (series often up to 41.8 µM), for inactives: top-dose activity change, negative = inhibition, usual class: inhibitors; also: potency is read from the fitted curve at half-maximal effect
#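 Luciferase read-out (15 sec integration) after a 15 min room-temperature substrate step quantifies HCVcc-Cre infection. Cells, 1,000 per well, had compound added 4 h post-plating, then virus at ~0.5 moi, and were cultured 44 h.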
# * hit, by the source's call; i = inactive; ? = inconclusive; . = not tested or not shown; [ ] = dose if it differs, or a comment. Unless noted, calls follow the shape of the dose curve; as a rule, active = well fitted curve in the direction sought with a large enough effect; inconclusive = small, poorly fitted or top-dose-only effect, or another doubt; inactive = no such curve, though single readings can be large; an effect the other way counts as inactive or inconclusive. % is scaled to controls: 0 for no effect and ±100 for the full control effect.
SMILES,HCMV antiviral,FMDV inh,Vaccinia Venus,VACV mCherry inh,Sm TGR inh,HCV inhibitor
COc1cccc(/C=C(\C#N)C(=O)NC2CCS(=O)(=O)C2)c1 (centres undefined),?,-18.7%,-7.1%,i,-12.9%,33.2%
Cc1nc2sc(C(c3ccco3)N3CCN(c4cccc(Cl)c4)CC3)c(O)n2n1 (centres undefined),-16.6,.,-16.0%,-18.2%,0.0%,?
Cc1cc(/C=C2\SC(=S)N(C)C2=O)c(C)n1-c1ccc(O)cc1,-96.9*,0.891µM*,-17.8%,?,?,11.2µM*
CN=c1scc(-c2ccc(F)cc2)n1/N=C/c1ccc(O)c(O)c1,-66.6*,1.26µM*,-18.0%,?,11.2µM*,2.24µM*
NS(=O)(=O)c1ccc(-c2ccc(/C=C3\NC(=S)NC3=O)o2)cc1,7.5,-15.4%,10.0%,-9.0%,8.91µM*,3.8%
Cc1ccc(-c2cc(C(=O)Nc3sc4c(c3C(=O)NCc3ccco3)CCC4)[nH]n2)c(O)c1,-6.7,25.1µM*,.,.,3.7%,-6.8%
CC(/C=N/n1c(-c2cccnc2)n[nH]c1=S)=C\c1ccccc1,-76.7*,0.0%,2.1%,-13.3%,17.2%,26.1%
Cc1cn(C)c(CC(=O)NCc2ccc(F)cc2)c1C(=O)O,1.4,-15.0%,-6.2%,-11.8%,-1.9%,.
CC(=O)N1c2ccccc2C(CBr)=CC1(C)C,23.8,-10.6%,-2.8%,-5.0%,12.6µM*,-4.7%
O=C(Nc1ccccc1)C1CCN(S(=O)(=O)c2ccc3[nH]c4c(c3c2)CCCCC4)CC1,0.0,-17.4%,-22.4%,-24.3%,-2.7%,.
O=c1c2c(-c3cccs3)csc2ncn1/N=C/c1ccccn1,29.2,-20.9%,-5.6%[7.34 µM],-14.4%[7.34 µM],.,-5.7%
CCC1CO/C(=C(\C(Cl)=C(Cl)Cl)[N+](=O)[O-])N1 (centres undefined),-12.9,-20.8%,?,?,8.91µM*,-2.0%
O=C(O)CC1c2ccccc2CCN1S(=O)(=O)c1ccc(F)cc1 (centres undefined),16.8,-0.7%,-3.8%,i,-13.4%,18.8%
CCCCN(C(=O)c1cc(-c2ccco2)nc2ccccc12)c1c(N)n(CCCC)c(=O)[nH]c1=O,-17.0,3.4%,9.3%,-4.1%,3.55µM*,-1.8%
COc1ccccc1NS(=O)(=O)c1ccc(C)c(NC(=O)c2ccc(S(=O)(=O)N3CCCCCC3)cc2)c1,-69.3*,-24.6%,-26.2%,-29.9%,-5.5%,7.94µM*
O=C(Nc1cc(Sc2ccccn2)cc([N+](=O)[O-])c1)c1ccc(Cl)cc1,-17.6,28.2µM*,10µM*,.,10.0%,10µM*
COC(=O)Oc1ccc(/C=N/NC(=O)CSCc2ccc(Cl)cc2)cc1OC,-60.0*,?,-23.4%,-22.3%,-7.4%,?
N#Cc1ccccc1Cn1c(=O)n(Cc2ccc(C(=O)NCc3ccco3)cc2)c(=O)c2sccc21,-16.8,12.2%,-4.8%,2.2%,-29.1%,?
CCC1CSC(Nc2ccc(C(=O)/C=C/c3ccc(Oc4ccccc4)cc3)cc2)=N1 (centres undefined),-6.0,-35.5%,?,?,4.2%,?
Cc1cccc(C)c1NC(=O)Cn1c(=O)n(Cc2ccc(C(=O)NCc3ccco3)cc2)c(=O)c2sccc21,-66.1*,-19.3%,7.7%,-9.5%,-20.6%,.
Cc1ccc(-n2ncc(C(=O)N3CCCCC3)c2C2CCN(C(=O)OC(C)(C)C)CC2)cc1C,0.0,-15.7%,-12.1%,-14.2%,-2.1%,.
COC(=O)C1=CO[C@@H](C)[C@H]2CN3CCc4c([nH]c5ccccc45)[C@@H]3C[C@H]12,-67.7*,?,-16.2%,-16.2%,-5.4%,?
CC1=C(Nc2ccc(C(=O)O)cc2)C(=O)c2ccccc2C1=O,75.7,8.8%,.,.,22.4µM*,?
COC(=O)c1ccccc1NC(=O)CN1CCC(n2nnc3cc(C(F)(F)F)ccc32)CC1,-14.4,-0.2%,-6.8%,i,-18.8%,-19.3%
COc1ccccc1C(=O)NN1C(=O)/C(=C/c2cccn2C)SC1=S,.,.,.,.,-5.4%,.
SMILES,HCMV antiviral,FMDV inh,Vaccinia Venus,VACV mCherry inh,Sm TGR inh,HCV inhibitor
CC1CN(c2ccnc3cc(Cl)ccc23)CC(C)O1 (centres undefined),4.8,-14.0%,-14.3%,-19.4%,10.7%,?
CN1/C(=C\C=C\C2=[N+](C)c3ccc4ccccc4c3C2(C)C)C(C)(C)c2ccccc21,.,.,.,.,-2.6%,.
Cc1ccccc1CCNC(=O)c1ccc2c(c1)nc1n2CCOC1,102.3,-25.8%,-10.6%,-11.9%,12.5%,.
CN(C(=O)CCN1C(=O)/C(=C/c2ccccc2)SC1=S)C1CCS(=O)(=O)C1 (centres undefined),-11.7,-5.0%,-15.2%,-13.8%,10.7%,4.3%
COc1ccccc1NC(=O)Nc1cccnc1,-36.8,25.2%,-14.6%,-15.5%,0.0%,-8.2%
Cc1ccc(-n2cnc3cc(C(=O)NC4CCCCCC4)ccc32)c(C)c1,-11.6,-2.4%,-3.2%,-11.3%,-1.2%,.
C[n+]1c2n(c3ccccc31)N=C(c1ccccc1)CS2,-92.3*,?,-18.6%,-6.3%,-6.7%,-17.4%
COC(=O)C[C@@H]1CC[C@H](NC(=O)c2cnccn2)[C@@H](CO)O1,-10.2,-16.2%,-11.2%,-12.8%,.,.
O=C1/C(=C\c2cccc(O)c2O)SC(=S)N1Cc1ccccc1,3.5,?,34.3%,-15.2%,-4.0%,25.1µM*
c1ccc(-n2cc(CN3CCCC3)c(-c3ccc4c(c3)OCO4)n2)cc1,-30.3,-22.8%,-18.1%,-25.5%,6.9%,-9.3%
Fc1ccc(-c2cc(C(F)(F)F)nc(NCC3CCCO3)n2)cc1 (centres undefined),-2.4,?,-23.6%,.,2.9%,10µM*
COc1ccc(N(C(=O)c2snc(C(N)=O)c2N)C(C(=O)NC2CCCC2)c2cccs2)cc1OC (centres undefined),15.7,-4.4%,-5.9%,-15.4%,6.1%,?
COc1cccc(CNc2ncnc3cc(OC)c(OC)cc23)c1,21.2,?,?,.,0.9%,-14.6%
Cc1ccccc1NC(=O)Cc1nc(-c2c[nH]c(C(=O)N3CCCC3)c2)cs1,13.7,?,.,.,-20.6%,?
O=C(c1cc2ccccc2oc1=O)N(Cc1ccco1)Cc1cccs1,-13.9,0.0%,.,.,28.2µM*,-1.4%
CCCCN(Cc1ccco1)C(=O)Cn1ncc2c([nH]c3ccccc32)c1=O,0.2,?,-11.5%,-14.3%,2.8%,.
CC(O)/C=C/c1ccc2ccccc2n1 (centres undefined),?,-1.8%,.,.,5.8%,11.2µM*
Cc1cc(/C=N/NC(=O)c2cccs2)c(C)n1-c1cnccn1,77.5,43.5%,.,.,-3.9%,-21.6%
COc1ccc(C(=O)NC(=S)NNC(=O)c2ccccc2O)cc1,39.2,9.6%,?,12.6µM*,-5.8%,-19.9%
Cc1ccc(SCC(=O)Nc2cccc(-c3nnc(-c4ccco4)o3)c2)cc1,-98.6*,-4.9%,?,.,-10.2%,-28.4%
